# Data from ChEMBL document CHEMBL3988442, “University of Dundee, Small-Polar-MMV Screening Library” (2021).
# In all, about 69,000 compounds went through this assay and about 1,000 (1.4%) showed an effect of 50% or more. Many of the other results were omitted from the sample, so strong results are more common in it than they were.
# System: Leishmania donovani
# Assay: Leishmania intramacrophage assay
# Type: functional, organism-based
# Parameters: scale not given: in the data most compounds retested in dose-response had high values
Compound,"Percent Effect (30.3 µM, […]) [%]","Percent Effect (30 µM, 30.03 µM) [%]"
O=C(c1ccc(=O)[nH]n1)N1CCNCC1c1ccccc1 (stereo unspecified),-5.209,
Cn1cncc1CN1CCCC1c1cncc(Oc2ccc(Cl)cc2)n1 (stereo unspecified),60.52,
O=C(c1ccc(-c2ccc(O)nc2)s1)N1CCCCCC1,19.86,
CS(=O)(=O)N1CCO[C@@H]2CN(C(=O)N3CCCC3)CC[C@@H]2C1,57.39,
N[C@@H]1CCCN(C(=O)Cc2c[nH]c3ccccc23)[C@H]1c1ccccc1F,38.86,
Cc1cc(OCCC(=O)NCc2ccc(F)cc2)nnc1C,-17.71,
c1nc(CCNc2nc(C3CC3)nc3c2CCNCC3)c[nH]1,9.64,
NC(=O)C1CCN(C(=O)Cc2ccc(Cl)c(Cl)c2)CC1,12.37,
Cc1cc(N2CCC(N(C)C(=O)c3ccccc3)CC2)nc(C)n1,,62.61
O=C1C(NCc2nnc3n2CCCC3)CCN1CC(F)(F)F (stereo unspecified),,-13.74
COCCN1CCC(Nc2ccc(C#N)cc2F)CC1,26.49,
CNc1nc(C(=O)N2C[C@H]3CC[C@@H]2CN(C2CCOCC2)C3)cs1,4.94,
CN1CCN([C@@H]2CN(C(=O)CCOc3ccccc3)C[C@H]2O)CC1,23.88,
COc1ccccc1C1(CNc2snc(Cl)c2C#N)CCOCC1,-16.98,
Cc1ccc2c(ccn2CCC(=O)NC[C@@H]2CCCN3CCCC[C@H]23)c1,,28.72
Cc1cnn(CC(=O)N2CCC(c3ccn4nccc4n3)CC2)c1,-6.355,
CC(c1ccco1)N(C(=O)Cn1nc2n(c1=O)CCCCC2)C1CC1 (stereo unspecified),-5.38,
CCc1cc(N2CCC(NCCc3nc(C)c(C)s3)CC2)nc(C)n1,22.72,
COCc1noc(CNc2nc(C3CCCC3)nc3c2CCNCC3)n1,8.376,
CCc1nc2c(NCC3COc4ccccc4C3)ncnc2o1 (stereo unspecified),35.57,
CCNC(=O)c1ccnc(N2CCCC(COc3ccccc3C)C2)c1 (stereo unspecified),33.05,
Cc1ccc(CNC2(Cc3cc(CC(C)C)on3)COC2)o1,-12.32,
O=C1CCN(C(=O)c2csc(-c3ccc(C(F)(F)F)cc3)n2)CCN1,-4.65,
COCC1c2c(cnn2C)CCN1C(=O)c1cc(C)on1.O=C(O)C(F)(F)F (stereo unspecified),13.09,
O=C1CCOC[C@]2(CN(Cc3ccccc3)C[C@H]2c2ccccc2)N1,-10.32,
Cc1noc(C)c1C(=O)N(C)C(C)c1cccnc1 (stereo unspecified),-5.434,

Compound,"Percent Effect (30.3 µM, […]) [%]","Percent Effect (30 µM, 30.03 µM) [%]"
Cc1[nH]c2c(F)cccc2c1CC(=O)N1CCCC(N)CC1 (stereo unspecified),-7.725,
CC(NC(=O)c1ccnn1C)c1ccc(OCC2CC2)c(F)c1 (stereo unspecified),27.82,
Cc1nn(C)c(C)c1CN1CCCC1c1nccc(CN(C)C)n1 (stereo unspecified),3.97,
CNC(=O)CN1CCC(OCc2ccc(Cl)c(Cl)c2)CC1,23.39,
CC(NCc1ccc(OCC(N)=O)cc1)c1ccc2c(c1)CCCC2 (stereo unspecified),72.53,
CS(=O)(=O)N1CCO[C@@H]2CN(C(=O)N3CCOCC3)CC[C@@H]2C1,41.23,
O=C(O)C(F)(F)F.O=C(c1ccccc1)N1CCCC2(CCN2Cc2cccc(F)c2)C1 (stereo unspecified),54.88,
Cc1csc(CCNC(=O)N2CCC(NC(=O)OC(C)(C)C)CC2)n1,-5.066,
COCC(=O)N1CC(c2ccnc(Nc3cc(C(F)(F)F)ccn3)n2)C1,23.24,
CS(=O)(=O)N1CCO[C@@H]2CN(C(=O)C3CCOC3)CC[C@@H]2C1 (stereo partly specified),29.21,
Cc1nn(C)c(C)c1S(=O)(=O)N(CC(N)=O)CC(C)C,-2.964,
CCN(C)Cc1nc(-c2ccccc2NS(C)(=O)=O)oc1C,2.546,
Fc1cccc(Nc2nc(N3CCCC3)nc3c2CNCC3)c1,99.78,
Cc1noc([C@@]23CCO[C@@H]2CCN(S(=O)(=O)c2cccnc2)C3)n1,57.7,
CCc1cc(NCCCc2nc(C)no2)nc(-c2ccncc2)n1,-6.6,
CS(=O)(=O)N1CCC[C@]2(C[C@@H](Oc3ncccc3F)CO2)C1.O=C(O)C(F)(F)F,,22.25
COCCNC(=O)c1c(-n2cnnn2)sc2c1CCCC2,53.45,
COCCC1(CNC(=O)NCC2CN(C)CCN2C)CCC1 (stereo unspecified),8.791,
Cc1ccccc1C(Nc1ncnc2c1CCNC2)c1ccccc1 (stereo unspecified),61.26,
Cc1noc(C)c1CN(C)C(=O)c1nc(N2CCCC2)ncc1Cl,-8.961,
Cc1[nH]c2ccccc2c1CCNc1ncnc2c1CCNCC2,16.03,
Cn1cc(CN2CCC[C@]3(C[C@H](Oc4ncccc4F)CO3)C2)cn1.O=C(O)C(F)(F)F.O=C(O)C(F)(F)F,42.35,
Cc1ccccc1CC1(CO)CCCN(c2ncccc2C#N)C1 (stereo unspecified),,15.87
CO[C@H]1CN(C(=O)c2cccnc2)[C@@H]2CCCO[C@H]12.O=C(O)C(F)(F)F,4.595,
CNS(=O)(=O)c1ccc(CNC(=O)N(C)CC(O)COC)cc1 (stereo unspecified),11.97,
